Screening results from PubChem BioAssay.
Compounds with a hit are over-represented: about 3.9% of the library has one in this group of screens.
Eya2 phos inh: blocks the phosphatase activity of human Eya2; 330,000 compounds, 0.006% hits; recombinant Eya2, OMFP fluorescence dephosphorylation (OMFP is methylfluorescein phosphate); AID 488837; Potency, µM (doses to about 76.9 µM), for the others: top-dose activity, negative = inhibition, usual class: inhibitors; O00167; further: potency means the concentration at half of the fitted maximal effect; on the % scale 0 is the no-effect control and ±100 the full control effect
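Eya2 protein (added as 0.2 uM solution) was preincubated with compound for 10 min at ambient temperature in 50 mM HEPES pH 7.5, 50 mM NaCl, 5 uM MgCl2, 0.05% BSA, 1 mM DTT. OMFP (added at 50 uM) then reacted 10 min; fluorescence read at 485/525 nm.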
D1 agonist: human D1 receptor agonism. HEK293 T-REx D1 cells, calcium flux, agonist mode. activation, % at 2 µM. 360,000 compounds, 1% hits; in the data active means activation above about 30%; further: 0% is about no effect
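Inducible HEK293 T-REx D1 cells, force-coupled to calcium signalling, were plated at 4000 cells/well with tetracycline and held overnight at 30 C. After no-wash calcium dye loading, compound-evoked calcium rise over 180 s flagged agonists.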
D1 antag: human D1 dopamine receptor antagonism; P21728; HEK293 TREx D1 cells, calcium flux, dopamine EC80; active compounds read low; activity change, negative = inhibition, % at 10 µM; 360,000 compounds, 3.2% hits; AID 504652; in the data active means activity change below about -30%; further: on the % scale 0 is the no-effect control and ±100 the full control effect
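Tetracycline-induced HEK293 T-REx cells with force-coupled D1 receptor were loaded with a no-wash calcium dye. Compound was added after a 10 s baseline and read kinetically for 180 s; EC80 dopamine was then added and calcium flux followed another 180 s.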
GALK inhibitor: galactokinase (human) inhibition. P51570. Purified GALK, Kinase-Glo residual ATP luminescence. Potency, µM (top dose mostly 57.5 µM), for inactives: at the highest dose activity change, negative = inhibition, usual class: inhibitors. 270,000 compounds, 0.007% hits. AID 1868; further: potency means the concentration at half of the fitted maximal effect; on the % scale 0 is the no-effect control and ±100 the full control effect
Target sequence (P51570 whole entry, looked up): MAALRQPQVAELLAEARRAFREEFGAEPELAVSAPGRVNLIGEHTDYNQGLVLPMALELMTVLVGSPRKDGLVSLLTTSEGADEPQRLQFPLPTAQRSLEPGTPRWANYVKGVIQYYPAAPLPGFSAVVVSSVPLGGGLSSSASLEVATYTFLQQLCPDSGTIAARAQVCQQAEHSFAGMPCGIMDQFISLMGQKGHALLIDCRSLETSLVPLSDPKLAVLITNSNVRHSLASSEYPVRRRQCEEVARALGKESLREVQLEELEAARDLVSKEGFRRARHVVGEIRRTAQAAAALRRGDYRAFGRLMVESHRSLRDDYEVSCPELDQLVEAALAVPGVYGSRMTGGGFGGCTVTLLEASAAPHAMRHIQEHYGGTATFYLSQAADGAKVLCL
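Quantitative HTS: GALK 5 nM, ATP 35 uM, galactose 100 uM, 1 h room temperature, then luciferase-based ATP detection.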
D1 potentiator: human D1 dopamine receptor positive modulation; P21728; HEK293 TREx D1 cells, calcium flux, dopamine EC20 potentiation; potentiation, % at 10 µM; 360,000 compounds, 0.036% hits; AID 504651; in the data active means potentiation above about 30%; further: 0% is about no effect
USP2a inh: blocks human ubiquitin-specific protease USP2a; USP2 core, Ub-CHOP2 coupled fluorogenic reporter, 485/531; Potency, µM (titrated, usually from 38.3 µM), for inactives: at the top dose activity change, negative = inhibition, usual class: inhibitors; 330,000 compounds, 0.01% hits;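 further: potency means the concentration at half of the fitted maximal effect; plate controls were DMSO wells for no effect and full inhibition by NEM control for full effect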
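Deubiquitinase activity read as fluorescence (485/531 nm) after Ub-CHOP2 cleavage activates the enterokinase reporter on its substrate; USP2 core 10nM, Ub-CHOP2 and substrate 25nM each, 30min compound preincubation then 60min RT; data normalized to NEM, curves fitted.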
Active calls of the source: *; ? = inconclusive; / = not tested or not shown; ! = repeats disagree. Unless noted, the call rests on the fitted dose curve; in most records, active means well fitted inhibition curve with a large enough effect; inconclusive means small, poorly fitted or top-dose-only effect, or effect the other way; inactive means flat fitted curve, though single readings scatter.

SMILES | Eya2 phos inh | D1 agonist | D1 antag | GALK inhibitor | D1 potentiator | USP2a inh
COc1ccc(N2CCN(CCNC(=O)Nc3ccc([N+](=O)[O-])cc3OC)CC2)cc1 | 6% | 1 | 3 | / | -6 | -2%
COc1ccc(N2CCN(CCCNC(=O)c3ccc4nc(N5CCCCC5)sc4c3)CC2)cc1 | / | 13 | -57* | / | -4 | /
C=C1C[C@@]23CC[C@H]4[C@@](C)(CCC[C@@]4(C)C(=O)OC4OC(CO)C(O)C(O)C4O)[C@@H]2CC[C@]1(OC1OC(CO)C(O)C(O)C1OC1OC(CO)C(O)C(O)C1O)C3 (stereo partly drawn) | 0% | / | / | / | / | /
COc1ccc(Br)cc1CNC(=O)Cn1ncn2nc(-c3cccs3)cc2c1=O | / | 1 | 3 | / | -2 | /
CN(C)c1ccc(C(=O)N/N=C/c2ccccn2)cc1 | -5% | -1 | -40* | 0% | 2 | 2%
O=C(CNCc1ccc(Cl)cc1)Nc1ccc(C(=O)N2CCCCC2)cc1 | -4% | 9 | -6 | 1% | -10 | 2%
COc1ccc(CCNC(=O)C(=O)NN=C2CCCCCCC2)cc1OC | 3% | 1 | -74* | 3% | -8 | 0%
CCCCn1nc2cc(C(=O)NCCc3cccs3)ccc2c1OCC | -8% | 1 | -67* | -1% | -11 | 1%
Cc1cc(OCC(=O)NCc2cccnc2)c2c(C)c(C)c(=O)oc2c1 | 12% | 2 | -6 | 6% | 0 | 3%
CCOc1ccc(-n2c(=O)c3c(C)c(C)sc3n(Cc3ccccc3C)c2=O)cc1 | / | -1 | -73* | / | 5 | /
O=C(Nc1ccc2nc(SCC(=O)N3CCc4ccccc43)sc2c1)c1ccc(F)cc1 | / | 5 | 0 | / | -1 | /
Cc1ccc(NC(=O)CCCn2c(=O)c3cccn3c3ccccc32)cc1C | / | 2 | -4 | / | -2 | /
Cc1ccc(Cl)cc1N1CCN(C(=O)C2CCN(Cc3nc(-c4ccc(Cl)cc4)oc3C)CC2)CC1 | / | -2 | 1 | / | -6 | /
CC1(C)CC(NC(=O)C(c2ccccc2)c2ccccc2)CC(C)(C)N1 | -2% | 2 | -32* | 3% | -1 | 1%
COCCNC(=O)/C(C#N)=C/c1ccc(N2CCOCC2)o1 | 0% | 26 | -4 | / | -1 | ?
Oc1ccccc1C1CCCCC1c1ccccc1 (stereo not drawn) | -3% | 5 | -39* | 3% | -4 | -14%
COC(=O)c1cc2sc(Cl)cc2n1Cc1c(C)cc(C)cc1C | / | 1 | 2 | / | -4 | /
CC(CCc1ccccc1)NS(=O)(=O)c1ccccc1 (stereo not drawn) | -11% | 7 | -37* | -2% | -3 | -1%
OCCN1CCOCCOc2ccccc2OCCOCC1 | -8% | 2 | 4 | 4% | -2 | -4%
O=C(Nc1ccc(Cl)c(Cl)c1)N1CCCCCC1 | -8% | 5 | 17 | 3% | 3 | -2%
C=CCN1C(=Nc2cccnc2)SCC1(O)c1ccc(C)cc1 (stereo not drawn) | 15% | 19 | -56* | 0% | -14 | 0%
Cc1cc([N+](=O)[O-])ccc1NC(=O)Cc1ccc(F)cc1 | 6% | 7 | -32* | 0% | -8 | 9%
COc1cccc(COC(=O)C2CCN(S(=O)(=O)c3ccc(F)cc3)CC2)c1OC | -4% | 31* | -9 | / | -6 | -2%
O=C(c1ccc2c(c1)N(Cc1ccc(F)cc1)C(=O)c1ccccc1S2(=O)=O)N1CCC(Cc2ccccc2)CC1 | / | 6 | 15 | / | -2 | /
Cc1c(N=C2N=C(NC(=O)c3cccs3)c3ccccc32)c(=O)n(-c2ccccc2)n1C | 4% | 41* | -16 | 1% | -5 | 0%
COC(=O)c1sccc1S(=O)(=O)N(CC(=O)NCc1ccc(C)cc1)c1ccccc1 | / | 2 | -4 | / | -4 | /
O=C(/C=C/c1cccc(F)c1)NCc1ccc2c(c1)OCO2 | 2% | 5 | -35* | -3% | -8 | 0%
COc1cc(NS(C)(=O)=O)ccc1Nc1c2ccccc2nc2ccccc12 | -7% | -2 | -49* | / | -6 | -2%
COc1ccc(CCNC(=O)c2cc3c(-c4ccc(OC)c(OC)c4)nn(C)c3s2)cc1OC | / | 0 | 1 | / | 5 | /
